Structures are written as SMILES. The whole screen tested about 330,000 compounds, of which about 4,400 (1.3%) were called active. The sample holds actives, similar compounds and a random draw of the others, so the mix is not that of the screen.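 The calls were made as follows: active = growth inhibition of the mutant yeast at or above 50%; inactive = the rest.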

The assay is described as follows: growth inhibition of tim23-1 ts yeast – luminescence, uHTS, primary screen (AID 463212).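 Also: temperature-sensitive mutant grown at 25 °C; plate controls were DMSO-treated mutant yeast for no effect and medium wells lacking yeast for full effect.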 The following applies: S. cerevisiae tim23-1 growth, BacTiter-Glo luminescence, 24 h; at 20 µM; stronger effect = higher value.
Regarding `COc1ccc(OC)c(S(=O)(=O)n2c([N+](=O)[O-])cnc2C)c1`, the inhibition is 12.9% (inactive). Next, `COc1cccc(-c2nnc(NC(=O)c3ccc(S(=O)(=O)N(CC(C)C)CC(C)C)cc3)o2)c1`: 11.6% (inactive); `Cc1ccc2c(c1)C1C[N+](C)(CC(=O)c3ccccc3)CCC1N2C(=O)c1ccccc1Cl` (stereo unspecified): -4.6% (inactive). Next, `COc1ccc(Nc2nc(N)nc(CSC(=S)N3CCC(C)CC3)n2)cc1`: 50% (inactive); `O=C(Cc1c(F)cccc1Cl)Nc1ncc([N+](=O)[O-])s1`: 55.4% (active). With `COc1ccc(-c2nn(-c3ccccc3)cc2/C=N/Nc2ccccn2)cc1OC`, the inhibition is 45.7% (inactive).

On to `Cc1cccc(NC(=O)Cn2cc(C(=O)c3ccco3)c3ccccc32)c1`, for which the inhibition is 7.71% (inactive). The value for `Cc1ccc(/C=N/NC(=O)CN2CCN(Cc3ccccc3)CC2)s1` was 0.916% (inactive); that for `Cc1ccccc1C(=O)NC(=S)NC1CC1` was 56.1% (active). Next, `CCOC(=O)C1CCN(C(=O)c2cccc(S(=O)(=O)N(CC)c3ccccc3)c2)CC1`: 14.3% (inactive); `Oc1ccc(C2Nc3cccc4cccc(c34)N2)cc1`: 23.4% (inactive).

As for `O=C(Nc1ccc(NC(=O)c2ccc3c(c2)OCO3)cc1)c1cccc(Cl)c1`, the inhibition is 1.12% (inactive). The value for `O=C1C=C(c2cccc(Cl)c2O)C[C@@H](c2ccc(F)cc2)C1` was 63.4% (active); that for `Cc1ccc(S(=O)(=O)NC(C)C(=O)NCc2ccc(Cl)cc2)cc1` (stereo unspecified) was -2.23% (inactive). The value for `COc1cc2c(C(=O)N(C)c3cc(Cl)ccc3OC)cn(C)c(=O)c2cc1OC` was 10% (inactive); that for `COc1ccc(C(C(=O)NCC2CCCO2)N(C(=O)Cn2nnc3ccccc32)c2ccc(NC(C)=O)cc2)cc1OC` (stereo unspecified) was 15.6% (inactive); that for `Cc1cc(/C=C(/C#N)C(=O)Nc2ccc(Cl)cc2)c(C)n1-c1cccnc1` was 5.94% (inactive). Next, `COc1ccc(NC(=O)Nc2cccc3cccnc23)cc1`: 58.6% (active); `O=[N+]([O-])c1ccc2nc(-c3ccccn3)[nH]c2c1`: 46.5% (inactive).

Take `CCCCNC(=O)CCn1c(=O)c2ccccc2n(Cc2cc(C)ccc2C)c1=O`: the inhibition was -7.13% (inactive). Turning to `CC(Oc1ccc2c(-c3ccccc3)cc(=O)oc2c1)C(=O)NC(Cc1c[nH]c2ccccc12)C(=O)O` (stereo unspecified), the inhibition was 21% (inactive). Next, `Cc1ccc(CNC(=O)c2cccnc2Cl)cc1`: -14.6% (inactive). Turning to `COc1ccc(/C(N)=N/OC(=O)CCCc2ccccc2)cc1`, the inhibition is 71.1% (active). Next, `COc1ccccc1C1=CC(=O)C[C@H](c2ccc(F)cc2)C1`: 35.3% (inactive).

Turning to `Cc1ccc(S(=O)(=O)NC(=O)N2CCCN(Cc3ccc(F)cc3)CC2)cc1`, the inhibition is -9.12% (inactive). Next, `O=C(CSc1cccc2cccnc12)N/N=C/c1cccnc1`: 52.9% (active); `CN(C(=O)COC(=O)CNC(=O)C12CC3CC(CC(C3)C1)C2)c1ccccc1`: 3.66% (inactive); `CCCNC(=S)N1CCC(NC(=O)c2ccc(OC)cc2)CC1`: -9.98% (inactive). Take `Cc1ccc(S(=O)(=O)N2CCC(C(=O)OCC(=O)N3CC(=O)Nc4ccccc43)CC2)cc1`: the inhibition was 14.9% (inactive). Next, `CN(C)/N=C/c1cn(-c2ccccc2)nc1-c1cccnc1`: 50.3% (active); `Cc1ccc(C(=O)N/C(=C\c2ccco2)C(=O)NC2CCS(=O)(=O)C2)cc1` (stereo unspecified): 24.1% (inactive); `CC(=C/c1ccccc1)/C=N/NC(=O)c1cc(C)oc1C`: -0.867% (inactive). For the compound `CN1CN(C)c2ccc([N+](=O)[O-])c3cccc1c23`, the inhibition is 9.47% (inactive). The value for `Fc1ccc2cnc(-c3ccccc3)cc2c1` was 31.1% (inactive); that for `CCOc1ccc(C(c2c(C)[nH][nH]c2=O)c2c(C)[nH][nH]c2=O)cc1OCC` was 54.5% (active). As to `Cc1ccc(-c2csc(NCCc3nc4cc(Cl)c(Cl)cc4n3CCOCCO)n2)cc1`, the inhibition was 25.4% (inactive).

For `O=C(CSc1nnnn1C1CCCC1)N1CCCCC1`, the inhibition is 4.13% (inactive). The value for `C=C1CCC(N(O)c2cc(C)on2)C(=C)CCC2C1CC2(C)C` (stereo unspecified) was 55.5% (active); that for `O=C(COC(=O)C1CCCCC1)Nc1ccc([N+](=O)[O-])cc1` was 2.5% (inactive). The value for `CCSc1ncnc2c(C#N)c3n(c12)CCCCC3` was 32.7% (inactive); that for `Nn1c(SCC(=O)NC2CCCc3ccccc32)nnc1C1CC1` (stereo unspecified) was 2.69% (inactive); that for `O=C(Nc1nc(-c2ccco2)c(-c2ccco2)s1)c1ccco1` was 69.5% (active). Next, `COc1ccc(-c2cc(C)nc3nc(N)nn23)cc1`: 8.84% (inactive); `Cc1nn(CC(=O)Nc2nc3ccccc3s2)c(C)c1[N+](=O)[O-]`: 69.8% (active).

With `CCC1(CC)NC(=O)N(Cc2nc3ccccc3s2)C1=O`, the inhibition was 21.9% (inactive). With `Cc1ccc2nc(SCC(=O)N3CC(C)OC(C)C3)nc(=O)n2c1` (stereo unspecified), the inhibition is 10.2% (inactive).

For `CC(C)[C@H](NC(=O)OCc1ccccc1)C(=O)OCc1ccccc1`, the inhibition is 16% (inactive). Next, `COC(=O)c1c(NC(=O)c2ccc(S(=O)(=O)N3CCOCC3)cc2)sc2c1CCN(C(C)C)C2`: 8.38% (inactive); `O=C(N/N=C1\CCSC1)c1cc(Cl)ccc1O`: 7.53% (inactive).

Turning to `COc1ccc(-c2cc3ncccc3cn2)cc1`, the inhibition was 9.46% (inactive). Consider `CC(=O)n1cc([C@@H]2C=C(C(=O)N3CCN(Cc4ccc5c(c4)OCO5)CC3)O[C@H](OCc3ccc(CO)cc3)C2)c2ccccc21`, for which the inhibition was 5.34% (inactive). Take `CC(OC(=O)c1ccc([N+](=O)[O-])cc1)C(=O)NCC1CCCCC1` (stereo unspecified): the inhibition is 3.5% (inactive). Next, `CCOc1cc(NC(=O)c2ccccc2C(=O)O)c(OCC)cc1NC(=O)c1ccccc1F`: 53% (active); `C/C(N)=C(/C#N)C(=O)COC(=O)c1cc(-c2ccc(C)cc2)nc2ccccc12`: 3.42% (inactive). The value for `CC1C(=O)C(C)C(c2ccc(O)cc2)NC1c1ccc(O)cc1` (stereo unspecified) was 0.501% (inactive); that for `Cc1ccccc1N1C(=O)C(Oc2ccc(Cl)cc2)C1CNCC1CCCO1` (stereo unspecified) was 32.6% (inactive).

For the compound `CCOC(=O)CSc1nnc(CNC(=O)Cc2ccccc2)n1-c1ccccc1OC`, the inhibition is 7.97% (inactive).

Turning to `COc1cccc(CNC(C)C(=O)Nc2ccc(S(=O)(=O)N3CCCC3)cc2)c1` (stereo unspecified), the inhibition was 19.6% (inactive).

As to `COC(=O)CSC1=C(C#N)C(c2ccccc2OC)C(C(=O)OC)C(=O)N1` (stereo unspecified), the inhibition is 12.9% (inactive). Next, `COc1ccc(C(c2nnnn2C2CCCCC2)N2CCN(c3ccccc3F)CC2)cc1` (stereo unspecified): 14.3% (inactive); `CCCn1c(=O)c(C(=O)Nc2cc(C)ccn2)c(O)c2ccccc21`: 13.4% (inactive).

For the origin of these results see PubChem BioAssay AID463212 (Sanford-Burnham Center for Chemical Genomics, 2010).
